Source: PubChem BioAssay (Tox21)
Where “and” joins values, the source holds several entries; their conditions need not be identical. Equal entries are not always repeated. Records with an inconclusive call do not appear. A call without a number means that no potency is given here. Where a structure was tested more than once in an assay, its records may differ in their call. Calls of active or inactive are those of the source. Unless noted, calls come from the whole dose curve.

What was measured:
[1] = Nuclear factor erythroid 2-related factor 2/antioxidant responsive element (Nrf2/ARE) small molecule agonists: qHTS cell viability counter screen in human keratinocytes (AID 1919968; active = well fitted curve in the direction sought with a large enough effect in the repeat runs; an effect the other way counts as inactive or inconclusive; note: nearly all actives have a fitted effect of over 55% in size; note: potency is the fitted concentration of half-maximal effect)
Method in brief: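 KeratinoSens cells (HaCaT keratinocytes stably carrying an ARE-luciferase reporter) were seeded at 1,500 cells/well and rested 5 h at 37 C/5% CO2. They were then exposed to compounds in DMSO for 23 h. Viability was read by CellTiter-Fluor fluorescence after 1 h.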

[2] = Nuclear factor erythroid 2-related factor 2/antioxidant responsive element (Nrf2/ARE) small molecule agonists: luciferase reporter gene qHTS assay in human keratinocytes (AID 1919969); note: nearly all actives have a fitted effect of over 35% in size; note: potency is the fitted concentration of half-maximal effect
[3] = biological target: Gonadotropin-releasing hormone receptor (Homo sapiens) (UniProt P30968); test: Human gonadotropin-releasing hormone receptor (GnRHR) small molecule agonists, calcium flux assay in GnRHR-HEK293 cells (AID 1920063); note: nearly all actives have a fitted effect of over 35% in size
Method in brief: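 HEK293 cells stably expressing human GnRHR were plated 18 h at 37 °C, loaded with calcium dye 1 h at 37 °C, then given compound in agonist mode; fluorescence (Ex/Em 480/540) read kinetically for 3 min at 1 s intervals.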

[4] = biological target: KiSS-1 receptor (Homo sapiens) (UniProt Q969F8); test: Human kisspeptin (KISS1R) small molecule agonists, calcium flux assay in KISS1R-HEK293 cells (AID 1920064; active = well fitted curve in the direction sought with a large enough effect in the repeat runs; an effect the other way counts as inactive or inconclusive)
Method in brief: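 HEK293 cells stably expressing human KISS1R were plated 18 h at 37 °C, loaded with calcium dye for 1 h at 37 °C, then given compound by pin tool. Fluorescence (Ex/Em 480/540) was read kinetically for 3 min.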

[5] = G protein-coupled receptor (GPCR) small molecule agonists, calcium flux assay: HEK293 wild type cell line counter screen (AID 1920065)
Method in brief: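 Cells were plated and cultured 18 h at 37 C/5% CO2, then loaded with calcium dye for 1 h at 37 C. Compounds in DMSO were pin-transferred in agonist mode, and fluorescence (Ex/Em 480/540) was read kinetically for 3 min at 1 s intervals.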

[6] = p53 small molecule agonists, cell-based qHTS assay with rat liver microsomes (AID 1963578)
Method in brief: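 Metabolic activation is supplied by rat liver microsomes with NADPH (each 0.5 mg/mL final). p53RE-bla cells incubate with compound 16 h at 37 C; reporter activity is measured by LiveBLAzer fluorescence.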

[7] = p53 small molecule agonists, cell-based qHTS assay with human liver microsomes: qHTS cell viability counter screen (AID 1963579); note: nearly all actives have a fitted effect of over 45% in size; note: potency is the fitted concentration of half-maximal effect
Method in brief: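 After the 460/530 nm beta-lactamase read, CellTiter-Glo was added to the same wells and luminescence measured after 30 min at room temperature, giving viability of p53RE-bla cells treated 16 h with compounds plus microsomes and NADPH.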

[8] = p53 small molecule agonists, cell-based qHTS assay with rat liver microsomes: qHTS cell viability counter screen (AID 1963580); note: nearly all actives have a fitted effect of over 45% in size
Method in brief: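 p53RE-bla HCT-116 cells (4,000/well) rested 5 h at 37 C, then given Tox21 compounds in DMSO with rat liver microsomes (0.5 mg/mL final) plus NADPH (0.5 mg/mL final) for 16 h at 37 C. Viability read by CellTiter-Glo luminescence after 30 min at room temperature.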

[9] = p53 small molecule agonists, cell-based qHTS assay: qHTS cell viability counter screen (AID 1963581); note: nearly all actives have a fitted effect of over 45% in size
Method in brief: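 p53RE-bla HCT-116 cells were exposed to compounds for 16 h at 37 C; after the beta-lactamase FRET read in the same wells, CellTiter-Glo was added and luminescence (intracellular ATP) read after 30 min at room temperature.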

[10] = p53 small molecule agonists, cell-based qHTS assay (AID 1963582; active = well fitted activation curve with a large enough effect in the signal ratio in the repeat runs, not every such curve was filed as active; the % refers to the signal ratio)
Method in brief: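 p53RE-bla beta-lactamase reporter cells rested 5 h at 37 C/5% CO2, then received compounds in DMSO by pin transfer and were incubated 16 h at 37 C. LiveBLAzer B/G FRET substrate was loaded for 2 h at room temperature before fluorescence reading.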

[11] = biological target: 5-hydroxytryptamine receptor 2A (Homo sapiens) (UniProt P28223); test: 5-hydroxytryptamine receptor 2A (HTR2A) small molecule antagonists, cell-based qHTS assay (AID 1963586); note: nearly all actives have a fitted effect of over 45% in size
Method in brief: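 Antagonist-mode intracellular calcium assay: DOI (4 nM) added after 5 min compound pre-incubation at room temperature to dye-loaded HTR2A-CHO cells. Fluorescence followed for 3 min, sampled every second.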

[12] = biological target: 5-hydroxytryptamine receptor 2A (Homo sapiens) (UniProt P28223); test: 5-hydroxytryptamine receptor 2A (HTR2A) small molecule agonists, cell-based qHTS assay (AID 1963587); note: nearly all actives have a fitted effect of over 30% in size
Method in brief: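 HTR2A-CHO cells, plated 18 h at 37 C/5% CO2, dye-loaded 1 h at 37 C; compounds in DMSO added by pin tool (agonist mode). Intracellular calcium flux read as kinetic fluorescence on FDSS over 2 min at 1 s intervals.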

[13] = biological target: Muscarinic acetylcholine receptor M1 (Homo sapiens) (UniProt P11229); test: Cholinergic receptor muscarinic 1 (CHRM1) small molecule antagonists, cell-based qHTS assay (AID 1963588); note: nearly all actives have a fitted effect of over 40% in size
Method in brief: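 CHRM1-CHO calcium-flux assay, antagonist mode. Cells were seeded 18 h, dye-loaded 1 h at 37 C and given compound for 5 min at RT, then acetylcholine was added at 50nM. FDSS fluorescence was read 3 min; 15 concentrations, three runs.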

[14] = biological target: Muscarinic acetylcholine receptor M1 (Homo sapiens) (UniProt P11229); test: Cholinergic receptor muscarinic 1 (CHRM1) small molecule agonists, cell-based qHTS assay (AID 1963589); note: nearly all actives have a fitted effect of over 35% in size
Method in brief: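 CHO cells stably expressing human CHRM1, seeded 18 h at 37 C/5% CO2, dye-loaded 1 h at 37 C, then given compound in agonist mode; intracellular calcium fluorescence read kinetically at 1 s intervals. Fifteen concentrations, three independent runs.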

[15] = cAMP Responsive Elements (CRE) small molecule antagonists, cell-based qHTS assay (AID 1963591; active = well fitted inhibition curve with a large enough effect in the signal ratio in the repeat runs, not every such curve was filed as active; the % refers to the signal ratio)
Method in brief: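 CRE-bla HEK293T cells were plated 18 h at 37 °C/5% CO2, pinned with compound in DMSO, then stimulated with NKH477 at 0.25 uM final for 3 h. LiveBLAzer B/G FRET substrate was added and plates incubated 2 h at room temperature.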

[16] = biological target: Beta-2 adrenergic receptor (Homo sapiens) (UniProt P07550); test: Adrenergic beta2 receptor (ADRB2) small molecule antagonists, cell-based qHTS assay (AID 1963592); note: series mostly up to about 92 µM; nearly all actives have a fitted effect of over 50% in size
Method in brief: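 Cells (CHO, stable ADRB2 overexpression) incubated 18-20hr at 37C; compounds added from DMSO; agonist mix (1nM isoproterenol, 100uM IBMX, 25uM Ro-20-1724) added; 0.5hr RT; d2-cAMP and anti-cAMP-cryptate added; 1hr RT; 665/615 nm read.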

[17] = biological target: D(2) dopamine receptor (Homo sapiens) (UniProt P14416); test: Dopamine D2 receptor (DRD2) small molecule agonists, cell-based qHTS assay (AID 1963594); note: nearly all actives have a fitted effect of over 35% in size
Method in brief: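 HEK293 cells stably expressing DRD2 were cultured 24 h at 37 C, then given Ro20-1724 (0.1 mM final) and compounds for 10 min at room temperature. NKH477 (200nM) was then added for 30 min. cAMP was read by HTRF.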

[18] = biological target: D(2) dopamine receptor (Homo sapiens) (UniProt P14416); test: Dopamine D2 receptor (DRD2) small molecule antagonists, cell-based qHTS assay (AID 1963595; active = well fitted inhibition curve with a large enough effect in the signal ratio in the repeat runs, with a control signal flat; the % refers to the signal ratio)
Method in brief: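 Stable D2 receptor HEK293 line, 24 h after seeding. Compound preincubated 10 min, then quinpirole (12 nM) with forskolin analogue NKH477 (200 nM), 30 min, room temperature. Detection by time-resolved FRET of cAMP.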

[19] = cAMP Responsive Elements (CRE) small molecule agonists, cell-based qHTS assay (AID 1963590)
Method in brief: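 CRE-bla HEK 293T cells in DMEM with 10% dialyzed FBS, NEAA, pyruvate and 25 mM HEPES were plated 18 h at 37 C/5% CO2, then exposed to compounds in DMSO for 3 h before LiveBLAzer B/G FRET substrate addition.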

[20] = biological target: Beta-2 adrenergic receptor (Homo sapiens) (UniProt P07550); test: Adrenergic beta2 receptor (ADRB2) small molecule agonists, cell-based qHTS assay (AID 1963593);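 note: CHO cells stably overexpressing human ADRB2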
Method in brief: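 CHO cells stably over-expressing ADRB2 were plated overnight at 37C, then dosed with compounds plus a stimulation mix containing 100uM IBMX and 25uM Ro-20-1724 for 0.5hr at room temperature. cAMP was measured by HTRF competition, 1hr.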

Gonadotropin-releasing hormone receptor (Homo sapiens), sequence (P30968 whole entry, looked up): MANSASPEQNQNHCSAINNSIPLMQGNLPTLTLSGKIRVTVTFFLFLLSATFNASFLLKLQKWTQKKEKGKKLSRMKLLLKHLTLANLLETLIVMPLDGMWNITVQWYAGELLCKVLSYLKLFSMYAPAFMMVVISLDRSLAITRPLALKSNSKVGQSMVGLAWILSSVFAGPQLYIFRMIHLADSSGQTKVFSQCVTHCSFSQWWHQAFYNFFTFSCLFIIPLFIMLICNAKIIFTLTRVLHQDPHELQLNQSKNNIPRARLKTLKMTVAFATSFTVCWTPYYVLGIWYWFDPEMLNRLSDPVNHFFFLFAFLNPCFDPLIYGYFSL
Beta-2 adrenergic receptor (Homo sapiens), sequence (P07550 whole entry, looked up): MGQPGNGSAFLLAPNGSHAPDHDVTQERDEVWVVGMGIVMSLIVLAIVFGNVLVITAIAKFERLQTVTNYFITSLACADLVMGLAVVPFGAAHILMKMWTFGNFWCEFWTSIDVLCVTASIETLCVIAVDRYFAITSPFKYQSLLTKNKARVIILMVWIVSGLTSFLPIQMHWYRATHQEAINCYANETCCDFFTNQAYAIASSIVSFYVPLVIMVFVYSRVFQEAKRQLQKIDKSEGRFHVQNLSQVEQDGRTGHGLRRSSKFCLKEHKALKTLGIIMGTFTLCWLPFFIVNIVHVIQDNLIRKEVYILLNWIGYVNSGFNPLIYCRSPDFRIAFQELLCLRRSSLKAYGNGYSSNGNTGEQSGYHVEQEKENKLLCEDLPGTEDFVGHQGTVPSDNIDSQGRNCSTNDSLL
5-hydroxytryptamine receptor 2A (Homo sapiens), sequence (P28223 whole entry, looked up): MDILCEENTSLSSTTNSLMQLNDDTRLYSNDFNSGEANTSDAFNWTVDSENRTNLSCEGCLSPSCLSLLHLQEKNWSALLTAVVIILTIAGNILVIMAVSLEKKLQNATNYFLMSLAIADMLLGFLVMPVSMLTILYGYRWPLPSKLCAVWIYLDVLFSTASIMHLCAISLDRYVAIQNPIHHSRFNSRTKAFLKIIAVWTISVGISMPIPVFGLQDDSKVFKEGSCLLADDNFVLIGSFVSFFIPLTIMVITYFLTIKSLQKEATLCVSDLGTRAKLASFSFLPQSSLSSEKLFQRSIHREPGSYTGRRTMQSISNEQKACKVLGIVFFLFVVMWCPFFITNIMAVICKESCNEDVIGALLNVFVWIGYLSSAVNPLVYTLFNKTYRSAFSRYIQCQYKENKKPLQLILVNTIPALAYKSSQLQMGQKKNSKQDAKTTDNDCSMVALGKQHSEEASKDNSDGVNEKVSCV
Muscarinic acetylcholine receptor M1 (Homo sapiens), sequence (P11229 whole entry, looked up): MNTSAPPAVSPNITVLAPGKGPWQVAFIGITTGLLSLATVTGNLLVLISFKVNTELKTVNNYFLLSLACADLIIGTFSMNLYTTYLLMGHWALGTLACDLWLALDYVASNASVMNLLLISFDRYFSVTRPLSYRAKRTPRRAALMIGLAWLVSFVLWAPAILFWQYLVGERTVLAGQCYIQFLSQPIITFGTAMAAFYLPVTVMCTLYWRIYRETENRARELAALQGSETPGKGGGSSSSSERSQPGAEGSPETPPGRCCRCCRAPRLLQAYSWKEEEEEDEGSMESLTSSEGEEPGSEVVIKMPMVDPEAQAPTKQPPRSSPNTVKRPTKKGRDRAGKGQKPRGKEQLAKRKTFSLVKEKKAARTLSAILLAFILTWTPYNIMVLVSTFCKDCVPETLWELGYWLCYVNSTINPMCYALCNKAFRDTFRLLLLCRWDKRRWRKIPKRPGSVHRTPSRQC
KiSS-1 receptor (Homo sapiens), sequence (Q969F8 whole entry, looked up): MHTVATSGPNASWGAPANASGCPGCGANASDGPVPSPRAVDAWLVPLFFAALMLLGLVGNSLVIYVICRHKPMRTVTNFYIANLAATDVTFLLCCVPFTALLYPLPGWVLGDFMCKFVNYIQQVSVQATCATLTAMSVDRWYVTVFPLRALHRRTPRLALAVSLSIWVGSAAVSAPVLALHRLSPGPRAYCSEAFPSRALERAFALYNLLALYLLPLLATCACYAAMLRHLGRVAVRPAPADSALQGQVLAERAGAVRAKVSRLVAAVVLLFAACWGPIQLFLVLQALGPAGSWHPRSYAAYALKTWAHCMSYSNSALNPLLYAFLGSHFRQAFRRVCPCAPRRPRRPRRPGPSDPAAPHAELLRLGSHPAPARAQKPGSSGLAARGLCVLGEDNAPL
D(2) dopamine receptor (Homo sapiens), sequence (P14416 whole entry, looked up): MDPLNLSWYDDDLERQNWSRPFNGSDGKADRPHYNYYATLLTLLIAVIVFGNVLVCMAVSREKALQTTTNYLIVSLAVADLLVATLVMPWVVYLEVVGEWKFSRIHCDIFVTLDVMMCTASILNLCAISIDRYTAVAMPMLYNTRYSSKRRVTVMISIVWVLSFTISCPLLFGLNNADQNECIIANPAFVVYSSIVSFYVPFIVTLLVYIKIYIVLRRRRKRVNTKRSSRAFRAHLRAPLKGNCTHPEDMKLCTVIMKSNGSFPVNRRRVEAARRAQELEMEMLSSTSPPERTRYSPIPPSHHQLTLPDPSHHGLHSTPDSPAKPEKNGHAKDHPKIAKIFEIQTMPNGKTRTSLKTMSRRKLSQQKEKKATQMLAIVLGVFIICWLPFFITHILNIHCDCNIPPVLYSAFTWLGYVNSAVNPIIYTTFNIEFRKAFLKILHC

## FC(F)(F)/C(=N\OCC1OCCO1)c1ccc(Cl)cc1
[1]
  Potency: inactive
[2]
  Potency: inactive
[3]
  Potency: inactive
[4]
  Potency: inactive
[5]
  Potency: inactive
[6]
  Potency: inactive
[7]
  Potency: inactive
[8]
  Potency: inactive
[9]
  Potency: inactive
[10]
  Potency: inactive
[11]
  Potency: inactive
[12]
  Potency: inactive
[13]
  Potency: inactive
[14]
  Potency: inactive
[15]
  Potency: inactive
[16]
  Potency: inactive
[17]
  Potency: inactive
[18]
  Potency: inactive

## O=S(=O)(O)CO
[1]
  Potency: inactive
[2]
  Potency: inactive
[3]
  Potency: inactive
[4]
  Potency: inactive
[5]
  Potency: inactive
[6]
  Potency: inactive
[7]
  Potency: inactive
[8]
  Potency: inactive
[9]
  Potency: inactive
[10]
  Potency: inactive
[11]
  Potency: inactive
[12]
  Potency: inactive
[13]
  Potency: inactive
[19]
  Potency: inactive
[15]
  Potency: inactive
[16]
  Potency: inactive
[20]
  Potency: inactive
[17]
  Potency: inactive
[18]
  Potency: inactive

## c1ccc(Nc2cccc3ccccc23)cc1
[1]
  Potency: 61.9 µM (active)
[2]
  Potency: inactive and 68.6 µM (active)
[3]
  Potency: inactive
[4]
  Potency: inactive
[5]
  Potency: inactive
[6]
  Potency: inactive
[7]
  Potency: 46.4 µM (active)
[8]
  Potency: inactive
[9]
  Potency: inactive
[10]
  Potency: inactive
[12]
  Potency: inactive
[13]
  Potency: inactive
[16]
  Potency: inactive
[18]
  Potency: inactive

## CC1COc2ccccc2N1 (stereo not drawn)
[1]
  Potency: inactive
[2]
  Potency: 54.5 µM (active)
[3]
  Potency: inactive
[4]
  Potency: inactive
[5]
  Potency: inactive
[6]
  Potency: inactive
[7]
  Potency: inactive
[9]
  Potency: inactive
[10]
  Potency: inactive
[11]
  Potency: inactive
[12]
  Potency: inactive
[13]
  Potency: inactive
[14]
  Potency: inactive
[19]
  Potency: inactive
[15]
  Potency: inactive
[16]
  Potency: inactive
[17]
  Potency: inactive

## CC[C@H](C)[C@H](N)C(=O)O
[1]
  Potency: inactive
[2]
  Potency: inactive
[3]
  Potency: inactive
[4]
  Potency: inactive
[5]
  Potency: inactive
[6]
  Potency: inactive
[7]
  Potency: inactive
[8]
  Potency: inactive
[9]
  Potency: inactive
[10]
  Potency: inactive
[11]
  Potency: inactive
[12]
  Potency: inactive
[13]
  Potency: inactive
[14]
  Potency: inactive
[19]
  Potency: inactive
[15]
  Potency: inactive
[16]
  Potency: inactive
[17]
  Potency: inactive
[18]
  Potency: inactive

## NC(=S)Nc1cccc2ccccc12
[1]
  activity change, negative = cytotoxicity: -1.52% [at 8.39 µM] (inactive)
[2]
  activity, positive = activation: -4.89% [at 8.39 µM] (inactive)
[3]
  activity change: 0.074% [at 5.22 µM, stronger effect = higher value] (inactive)
[4]
  activation: 6.64% [at 6.97 µM] (inactive)
[5]
  activation: -0.659% [at 5.23 µM] (inactive)
[6]
  activation: 0.459% [at 5.99 µM] (inactive)
[7]
  activity change, negative = cytotoxicity: 3.12% [at 5.99 µM] (inactive)
[8]
  activity change, negative = cytotoxicity: 8.96% [at 5.99 µM] (inactive)
[9]
  activity change, negative = cytotoxicity: 19.8% [at 5.99 µM] (inactive)
[10]
  activation: -2.75% [at 5.99 µM] (inactive)
[11]
  activity, negative = inhibition: 12.8% [at 5.62 µM] (inactive)
[12]
  activation: 1.75% [at 7.02 µM] (inactive)
[13]
  activity, negative = inhibition: -5.9% [at 5.58 µM] (inactive)
[14]
  activation: 0.152% [at 6.97 µM] (inactive)
[19]
  activation: -1.04% [at 8.39 µM] (inactive)
[15]
  activity change, negative = inhibition: 1.21% [at 8.39 µM] (inactive)
[17]
  activation: 2.03% [at 8.39 µM] (inactive)
[18]
  activity change, negative = inhibition: -0.294% [at 8.38 µM] (inactive)

## CC(=O)Nc1c(I)cc(I)c(C(=O)O)c1I
[1]
  Potency: inactive
[2]
  Potency: inactive
[3]
  Potency: inactive
[4]
  Potency: inactive
[5]
  Potency: inactive
[6]
  Potency: inactive
[7]
  Potency: inactive
[8]
  Potency: inactive
[9]
  Potency: inactive
[11]
  Potency: inactive
[12]
  Potency: inactive
[13]
  Potency: inactive
[14]
  Potency: inactive
[19]
  Potency: inactive
[15]
  Potency: inactive
[16]
  Potency: inactive
[17]
  Potency: inactive
[18]
  Potency: inactive
